Test results as given in PubChem BioAssay (NCATS).
Records with an inconclusive call do not appear. The source made the active and inactive calls. Calls come from the whole dose curve; as a rule, active = well fitted activation curve with a large enough effect; inconclusive = small, poorly fitted or top-dose-only effect; inactive = no such curve, though single readings can be large or run the other way.

Test: qHTS for Activators of Parkin Expression: LOPAC Validation Assay (FLuc Reporter) (AID 720573)
Conditions: Cell line, PRKN promoter firefly luciferase reporter, vehicle wells = 0, positive control = 100%; series mostly up to 46.1 µM
Excerpt: Parkin is an E3 ubiquitin ligase localized in the cytosol of cells expressed in many tissues, including brain, skeletal muscle, heart and liver tissues. One hour after stress induction by mitochondrial uncouplers (which mimic mitochondria damage by decreasing the mitochondrial inner membrane electrochemical gradient that is used to produce ATP), Parkin translocates from the cytosol to mitochondria in many cultured cell types, including neurons and HeLa cells. Administration of other mitochondrial poisons, such as Paraquat and azide in cells lacking mitochondrial DNA (mtDNA), induces Parkin translocation to mitochondria. […] It was proposed that Parkin (together with Pink1) mediates a mitochondrial quality control pathway to maintain organelle population fidelity by removing damaged mitochondria. Understanding the normal physiologic role of Parkin (and Pink1) may uncover novel treatment strategies for sporadic Parkinson's disease patients with mutation in these genes.
A cell based qHTS in 1536 well format was developed assess modulation of Parkin expression using a neuronal cell line that stably expresses a stably expresses a luminescent coincidence reporter (FLuc and NLuc reporters) behind the Parkin promoter. The LOPAC library is used to validate the assay for quantitative high-throughput screening. The data herein reports the signal from the FLuc reporter. An increase in this signal = activation of Parkin expression. For this assay , a positive control normalized signal increase corresponding to a high quality qHTS curve class in both luminescent channels is the desired outcome for this assay.
NIH Chemical Genomics Center [NCGC]
NIH Molecular Libraries Probe Centers Network [MLPCN]
Assay Submitter (PI): Richard Youle, National Institute of Neurological Disorders and Strokes (NINDS), NIH
[1] Narendra, D., et al., Parkin is recruited selectively to impaired mitochondria and promotes their autophagy. J Cell Biol, 2008. 183(5): p. 795-803.
[2] Suen, D.F., et al., Parkin overexpression selects against a deleterious mtDNA mutation in heteroplasmic cybrid cells. Proc Natl Acad Sci U S A, 2010. […] 11835-40.
[3] Cheng K, Inglese J. A coincedence reporter-gene system for high-throughput screening. Nat Methods. 2012: 9(10);937
Five microliters (1,500 cells/well) of the Parkin coincidence reporter cells were seeded to 1536 well assay plates (Greiner Catalog # 789173-F) and incubated at 37 C, 5% CO2 for 24 hours. Compounds (23 nL) were pinned using the Kalypsys robotic system equipped with 1536 pin head adaptor in 7-point dose response. The assay plates were incubated for additional 24 hr at 37 C, 5% CO2 followed by a volume reduction in each well to 2 uL using an automated plate washer/aspirator. Following the volume reduction,2 uL of FLuc detection reagent and plates were incubated for 10 minutes at room temperature. The FLuc luminescence signal was obtained using the PerkinElmer ViewLux plate imager and then 2 uL of NanoLuc detection reagent was added to the plates. After another 10 minute incubation, NanoLuc signal was obtained using the PerkinElmer ViewLux plate imager as before. Data from each channel was normalized to DMSO (neutral control) and the positive control compounds (100%).

| SMILES | outcome |
| --- | --- |
| NCCc1c[nH]c2ccc(O)cc12 | inactive |
| CNCCc1ccc(O)c(O)c1 | inactive |
| NC(N)=NOCCC(N)C(=O)O (stereo not given) | inactive |
| c1ccc(C2(c3ccccc3)CC2C2=NCCN2)cc1 (stereo not given) | inactive |
| NC(CCP(=O)(O)O)C(=O)O (stereo not given) | inactive |
| S=C(NC1CCCCC1)N1CCC(c2cnc[nH]2)CC1 | inactive |
| NCCc1c[nH]c2ccccc12 | inactive |
| O=C(O)Cc1cnc[nH]1 | inactive |
| Cn1cnc(CCN)c1 | inactive |
| C[C@@H]1O[C@H](C[N+](C)(C)C)C[C@H]1O | inactive |
| Cc1nccc2c1[nH]c1ccccc12 | inactive |
| CC(Cc1ccc(O)cc1)NCC(O)c1cc(O)cc(O)c1 (stereo not given) | inactive |
| Oc1ccc2c3c1O[C@H]1c4[nH]c5c(c4C[C@@]4(O)[C@@H](C2)N(CC2CC2)CC[C@]314)C[C@@]1(O)[C@H]2Cc3ccc(O)c4c3[C@@]1(CCN2CC1CC1)[C@H]5O4 | inactive |
| Clc1cnc(Oc2ccc(Oc3ncc(Cl)cc3Cl)cc2)c(Cl)c1 | inactive |
| COC(=O)[C@@H](N)CCCN=C(N)N[N+](=O)[O-] | inactive |
| CS(=N)(=O)CC[C@H](N)C(=O)O (stereo not given in full) | inactive |
| CCCN(CCC)[C@@H]1CCc2ccc(O)cc2C1 | inactive |
| COc1ccc2c(c[n+](C)c3c4cc5c(cc4ccc23)OCO5)c1OC | inactive |
| C#CCOC(=O)C1=CCCN(C)C1 | inactive |
| O=C1CCCN1CC#CCN1CCCC1 | inactive |

| SMILES | outcome |
| --- | --- |
| COc1cc(C(O)CN)ccc1O (stereo not given) | inactive |
| CNCCc1c[nH]c2ccc(O)cc12 | inactive |
| CCCCc1ccc(C(=O)O)nc1 | inactive |
| O=C(O)CC[N+](=O)[O-] | inactive |
| NC(=NCCC[C@H](N)C(=O)O)N[N+](=O)[O-] | inactive |
| C[C@@H](N)Cc1cnc[nH]1 | inactive |
| CCCN1CCO[C@@H]2c3cc(O)ccc3OC[C@H]21 | inactive |
| NC1CC1c1ccccc1 (stereo not given) | inactive |
| O=C(Cc1ccc(Cl)c(Cl)c1)N1CCCCC1CN1CCCC1 (stereo not given) | inactive |
| CC(C)Oc1cccnc1N(C)C1CCN(Cc2ccccc2)CC1 | inactive |
| CC[C@@]1(O)C(=O)OCc2c1cc1n(c2=O)Cc2cc3ccccc3nc2-1 | inactive |
| O=C(O)[C@@H]1CCN1 | inactive |
| CC1=NN=C(c2ccc(N)cc2)c2cc3c(cc2C1)OCO3 | inactive |
| CCCN(CCC)C1CCc2ccc(O)cc2C1 (stereo not given) | inactive |
| C[C@]12CCC3C(CC[C@H]4C[C@H](O)CC[C@]34C)C1CC[C@@H]2C(=O)CO (stereo not given in full) | inactive |
| NC(CP(=O)(O)O)C(=O)O (stereo not given) | inactive |
| CC[C@@H](C(N)=O)N1CCCC1=O | inactive |
| CN[C@@H]1C[C@@H](c2ccc(Cl)c(Cl)c2)c2ccccc21 | inactive |
| CN1C2CCC1CC(OC(=O)c1cc(Cl)cc(Cl)c1)C2 (stereo not given) | inactive |
| CC(=O)NCCc1c[nH]c2ccccc12 | inactive |
